FAS-TE inh: FAS thioesterase (human) inhibition. P49327. recombinant FAS-TE, OMFH fluorogenic substrate, fluorescence endpoint. inhibition, % at 15 µM. actives 0.67% (n = 360,000). AID 602261;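 active = compounds whose normalised, plate-corrected inhibition of enzyme fluorescence in the single-dose primary screen is 50% or more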
MPTP inh: permeability transition pore inhibition | isolated mouse mitochondria, Ca2+ swelling absorbance, 30 min | AID 602449 | inhibition, % at 10 µM | actives 1.4% (n = 360,000);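 active = inhibition of 50% or more, scaled per plate between neutral and stimulator controls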
Yeast superoxide: yeast age-related superoxide inhibition as caloric restriction mimetic; S. cerevisiae aged cells, superoxide DHE fluorescence; hits give low values; actives 0.18% (n = 330,000); superoxide response (% of plate mean), % at 10 µM;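 active = superoxide response under a set limit, about three screen SD below normal, cut at about 65% in these data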;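 also: yeast aged for seven days with compound at 30 °C before DHE staining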
H9c2 protect: protects H9c2 cardiomyocytes from peroxide injury; AID 588492; protection from H2O2 cell death, % at 20 µM; actives 0.63% (n = 360,000); H2O2 injury protection, ATPLite, 2 h;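 active = compounds giving at least 50% protection of heart cells from peroxide-induced death in the single-dose screen, raw or plate-pattern-corrected value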
Mot1-301 SUMO: SUMOylation pathway inhibition by Mot1-301 growth rescue; S. cerevisiae Mot1-301 growth rescue, ATP luminescence, 38.5C; percent above DMSO median, 100 means doubled; actives 1% (n = 320,000); growth rescue, % at 18.8 µM;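 active = every valid replicate shows activation above 250% relative to neutral control wells; inactive = the rest, any valid replicate at or below 250%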
aDG glyco up: increases alpha dystroglycan glycosylation; Pro5-aDG cells, alpha-DG glycosylation AlphaScreen (IIH6); 0% Pro5, 100% B10-LARGE cell signal; activation, % at 10 µM; actives 0.22% (n = 360,000); AID 624168;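 active = activation of at least 8% versus controls, or a plate z-score of at least 8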;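 also: Pro5 are CHO cells carrying HIG-tagged alpha-DG that lacks glycosylation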
Mot1 SUMO dose: yeast SUMO pathway inhibition in dose response; S. cerevisiae Mot1-301 galactose growth, ATP luminescence, 24 h; -100 = growth of slx-deleted rescue strain; growth activity, percent, % at 42 µM; AID 493004; shares compounds with Mot1-301 SUMO; 2,300 tested, under 10 active;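 active = Signal drops as the depositor expects, and the fitted half-maximal dose is no more than ten times the top valid tested dose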;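 also: more negative values mean stronger growth rescue toward the control strain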
Hits are given with their value; - = inactive; . = no result given; + = active, no number. A selection: hits, their analogues and other compounds. The true share with any hit is near 3.8%.

SMILES | FAS-TE inh | MPTP inh | Yeast superoxide | H9c2 protect | Mot1-301 SUMO | aDG glyco up | Mot1 SUMO dose
CCOC(=O)C1=Nc2ccccc2C1=[N+]=[N-] | - | - | - | 72 | 366 | - | -
COc1cccc(-n2c(Cc3cc(=O)[nH]c(=O)[nH]3)nnc2SCc2cccnc2)c1 | - | - | - | - | 511 | - | -
CSc1nnc2c3cc(C)ccc3n(Cc3ccccc3)c2n1 | - | - | - | - | 910 | - | -
O=C1c2cc(O)c(O)cc2S(=O)(=O)C1c1ccccc1 (stereo not given) | - | - | - | - | - | - | .
O=C(CCC1CCCN(C(=O)Cc2cccc(F)c2)C1)N1CCN(c2ccccn2)CC1 (stereo not given) | - | - | - | - | 426.3 | - | -
Cc1ccc(S(=O)(=O)N2c3ccccc3OC(C(=O)OC(C)(C)C)(C(=O)OC(C)(C)C)C2CC(=O)c2ccccc2)cc1 (stereo not given) | . | - | . | . | . | - | .
CC1(C)CC(=O)C(=Cc2cn(-c3ccccc3)nc2-c2ccc(Cl)cc2)C(=O)C1 | - | - | - | - | - | - | .
COc1ccc(OC)c(/C=N/NC(=O)CC(=O)NC2CCCCC2)c1 | - | - | - | - | - | - | .
CCc1nnc(NC(=O)CSc2nc3c(cc2C#N)CCCC3)s1 | - | - | - | - | 736 | - | -
CCCCN(C)C(=O)c1cc2c(Cl)nc3ccccc3c2s1 | - | - | - | - | 433 | - | -
Cc1ccc(CNC(=O)c2ccc(N3CCC4(CC3)CC(c3ccccc3)=NO4)c(NC(=O)c3cccc(C)c3)c2)cc1 | - | - | - | - | 947 | - | -
O=C1NC(=O)/C(=C/c2ccc(-c3cc(C(=O)O)ccc3Cl)o2)S1 | - | - | - | - | - | - | .
CC(C(=O)Nc1ccccc1-c1ccccc1)N1CCN(Cc2ccccc2)CC1 (stereo not given) | - | - | - | - | 527.8 | - | -
COc1ccc(CNC(=O)C(=O)NCC2OCCN2S(=O)(=O)c2ccc(OC)cc2)cc1 (stereo not given) | - | - | - | - | - | - | .
Cc1c(C(=O)NC(C)c2ccc(-n3ccnc3)cc2)cccc1[N+](=O)[O-] (stereo not given) | - | - | - | - | 407 | - | -
CCOC(=O)[C@]12CCC=C1N(CCC1=CCCCC1)C(=O)[C@H](CC(=O)NCc1cccs1)C2 | - | - | . | . | . | - | .
COc1cccc(OC)c1C(=O)N1CCN(Cc2ccccc2C)CC1 | - | - | - | - | 359 | - | -
O=S1(=O)NC(c2ccccc2)CC(CC2CCCCC2)O1 (stereo not given) | - | - | - | - | 943 | - | -
CN(C(=S)NC1=CCS(=O)(=O)C1)C1CCCCC1 | - | - | - | - | 581 | - | -
O=C(O)c1c(C(=O)O)c(-c2ccc(F)cc2)n2c1CCC2 | - | - | - | - | 498.6 | - | -
COC1=Nc2ccccc2/C=C\c2ccccc21 | - | - | . | - | . | - | .
COc1ccc(C2CC3(CC(C)(C)NC(=S)N3)Oc3cc(O)cc(C)c32)cc1 (stereo not given) | - | - | - | - | 978 | - | -
CC(=O)c1ccc2noc(-c3ccc(F)cc3)c2c1 | - | - | - | - | + | - | -
CCOc1ccc(NC(=O)CNc2cccc(S(=O)(=O)N3CCCCCC3)c2)cc1OCC | - | - | - | - | - | - | .
COC(=O)c1sccc1NC(=O)c1cccc(OC)c1 | - | - | - | - | - | - | .
SMILES | FAS-TE inh | MPTP inh | Yeast superoxide | H9c2 protect | Mot1-301 SUMO | aDG glyco up | Mot1 SUMO dose
CC(=O)N1C[C@H]2CON(C)[C@H]2C[C@H]1c1cccc(-c2ccc(C#N)cc2)c1 | - | - | . | - | . | - | .
COc1ccc(CCNC(=O)Cn2nnc(-c3ccc(N4CCOCC4)cc3)n2)cc1OC | - | - | - | - | 710 | - | -
CCN(C(=S)NCCOC)c1cccc2ccccc12 | - | - | - | - | 417.9 | - | -
CCc1nc2ccc(C(=O)N(CC)CC(=O)Nc3c(F)cccc3F)cc2nc1CC | - | - | - | - | - | - | .
COCCn1c(SCC(=O)NCc2cccs2)nnc1-c1ccc(OC)cc1 | - | - | - | - | 915.8 | - | -
Cc1ccc(C)c(OCc2nnc(N)s2)c1 | - | - | - | - | - | - | .
CC1(Cc2ccccc2Cl)C(=O)Nc2c(Cl)ccc(Cl)c21 (stereo not given) | - | - | . | - | . | - | .
Cc1ccc(C(C[N+](=O)[O-])c2c(C)[nH]n(-c3ccccc3)c2=O)cc1 (stereo not given) | - | - | - | - | 401 | - | -
O=C(CCCN1C(=O)/C(=C/c2ccccc2Cl)SC1=S)Nc1ccccn1 | - | - | - | - | - | - | .
O=C1c2ccccc2C(c2nnnn2Cc2ccccc2)N1C1CC1 (stereo not given) | - | - | . | . | . | - | .
COc1ccc(C(C(=O)NCCC(C)C)N(CCO)C(=O)c2snc(C(N)=O)c2N)cc1 (stereo not given) | - | - | - | - | - | - | .
O=C(NC1CCCC1)C(c1cccnc1)N(C(=O)c1ccco1)c1cccc(F)c1 (stereo not given) | - | - | - | - | - | - | .
CCCC(=O)c1ccc(N2CCN(C(=O)c3ccccc3)CC2)c(F)c1 | - | - | - | - | - | - | .
O=C(NCc1ccc(Cl)cc1)C1CCN(S(=O)(=O)c2cccc3nonc23)CC1 | - | - | - | - | - | - | .
Cc1cccc(N2C(=O)/C(=C/c3cccnc3)SC2=S)c1 | - | - | - | - | 938.5 | - | -
O=C(O)CC(NC(=O)OCc1ccccc1)c1ccc(Br)cc1 (stereo not given) | - | - | - | - | 585 | - | -
COCC(=O)Nc1c(C(=O)Nc2ccc3c(c2)OCO3)oc2ccccc12 | - | - | - | - | 415 | - | -
O=C(NCC(NS(=O)(=O)OCC(Cl)(Cl)Cl)c1ccccc1)C(F)(F)F (stereo not given) | - | - | - | - | - | - | .
CC1CN(S(=O)(=O)c2cccc(C(=O)N=c3sccn3C)c2)CC(C)O1 (stereo not given) | - | - | - | - | 396 | - | -
CC1CCCC(C)N1CCCNC(=O)c1csc2c1CCCCC2 (stereo not given) | - | - | - | - | 458.8 | - | -
COc1ccc(Nc2c(C3CC3)nc3nc(C)cc(C)n23)cc1 | - | - | . | . | . | - | .
COc1ccc(C)cc1S(=O)(=O)N1CCC(C(=O)NCCc2ccccc2)CC1 | - | - | - | - | 413 | - | -
CCn1cc(C(=O)N[C@@H](CCSC)C(=O)NCCN2CCOCC2)c(=O)c2cc3c(cc21)OCO3 | - | - | - | - | - | - | .
COC(=O)Oc1ccc(/C=N/NS(=O)(=O)c2ccccc2)cc1OC | - | - | - | - | 626.6 | - | -
Cc1ccc(C(C(=O)Nc2ccc3c(c2)OCO3)N(C)C(=O)/C=C\c2ccc3c(c2)OCO3)cc1 (stereo not given) | - | - | - | - | 383 | - | -
CC(C)CSCC1OC(n2cnc3c(N)nccc32)C(O)C1O (stereo not given) | - | - | . | - | . | - | .

From PubChem
